NIH3T3 tox: NIH 3T3 cell cytotoxicity; 94,000 tested, 4.3% active; NIH 3T3 viability, CellTiter-Glo ATP luminescence, 48-72 h; Potency, µM (top dose mostly 96.7 µM), for the others: top-dose activity change, negative = cytotoxicity, most hits filed as inhibitors; further: on the % scale 0 is the no-effect control and ±100 the full control effect; nearly all actives have a fitted effect of over 55% in size
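Mouse fibroblast NIH 3T3 cells, 400 per well, received compound via pintool and were incubated for 48 or 72 hr prior to CellTiter-Glo ATP luminescence measurement.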
hNpr1 antagonist: antagonists of human natriuretic peptide receptor Npr1; P16066; HEK293 hNpr1 GloSensor cGMP, ANP-stimulated luminescence; Potency, µM (highest dose often 46.3 µM), without a hit: at the highest dose activity change, negative = inhibition, most hits filed as inhibitors; 76,000 tested, 1.6% active; AID 1347048; calls by dose curve; further: on the % scale 0 is the no-effect control and ±100 the full control effect; nearly all actives have a fitted effect of over 60% in size
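HEK293 cells stably expressing human Npr1 and cGMP GloSensor pGS-40F, loaded 2 h with 2% GloSensor reagent, given compound 30 min at room temperature. Luminescence read before and 20 min after 0.1 nM hNppA.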
HEK cytotox: HEK 293 cell cytotoxicity | 94,000 tested, 6.6% active | Potency, µM (top dose mostly 115 µM), inactives show top-dose activity change, negative = cytotoxicity, most hits filed as inhibitors | AID 1345083 | HEK 293 viability, ATP luminescence (CellTiter-Glo), 48-72 h; further: on the % scale 0 is the no-effect control and ±100 the full control effect; nearly all actives have a fitted effect of over 60% in size
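HEK 293 seeded at 250 cells/well receive compound via pintool. After 48 or 72 hr at 37 degree Celsius, 5% CO2 and 95% humidity, CellTiter-Glo is dispensed and luminescence read following 10 min at room temperature.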
FLuc inh-1: blocks purified firefly luciferase enzyme activity | purified P. pyralis luciferase, luminescence, biochemical | P08659 | 76,000 tested, 2.5% active | AID 1347043 | Potency, µM (highest dose often 115 µM), hits mostly inhibitors; further: on the % scale 0 is the no-effect control and ±100 the full control effect; nearly all actives have a fitted effect of over 65% in size
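FLuc 10nM, D-luciferin 10uM, ATP 10uM, Mg acetate 10mM, Tris acetate pH 7.5, Tween/BSA; cpd qHTS; enzyme added last; CCD luminescence.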
FLuc SDR no ATP: stabilizes firefly luciferase without ATP; Potency, µM (top dose mostly 32.7 µM), for inactives: at the top dose activation (signal gain), most hits filed as activators; Purified FLuc-C-HiBiT, Nano-Glo HiBiT luminescence, no ATP; shares compounds with FLuc inh-1; 1,300 tested, 7.8% active; further: nearly all actives have a fitted effect of over 55% in size
FLuc SDR ATP: firefly luciferase binding stabilization, ATP added; shares compounds with FLuc inh-1; 1,300 tested, 8.7% active; purified FLuc-C-HiBiT + ATP, HiBiT complementation luminescence; AID 1963319; Potency, µM (series often up to 32.7 µM), for inactives: at the top dose activation (gain of signal), most hits filed as activators;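 further: signal reports ligand binding via conformational change of the enzyme rather than luciferase catalysis; % of control where 0% means no effect; nearly all actives have a fitted effect of over 55% in size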
FLuc inh-2: firefly luciferase enzyme inhibition; shares compounds with FLuc inh-1; purified FLuc-C-HiBiT enzyme, luciferin luminescence; Potency, µM (series often up to 32.7 µM), for inactives: at the highest dose activity change, negative = inhibition, usual class: inhibitors; 1,300 tested, 42% active; AID 1963320; further: on the % scale 0 is the no-effect control and ±100 the full control effect; nearly all actives have a fitted effect of over 70% in size
* hit, by the source's call; i = inactive; ? = inconclusive; / = no result given; [ ] = another dose, or the depositor's remark. This is a sample that favours compounds with a hit; in the whole collection about 11% have one here. Unless noted, the call rests on the fitted dose curve; in most records, active means well fitted curve in the direction sought with a large enough effect; inconclusive means small, poorly fitted or top-dose-only effect, or another doubt; inactive means no such curve, though single readings can be large; an effect the other way counts as inactive or inconclusive. Potency means the concentration at half of the fitted maximal effect.

SMILES	NIH3T3 tox	hNpr1 antagonist	HEK cytotox	FLuc inh-1	FLuc SDR no ATP	FLuc SDR ATP	FLuc inh-2
CCc1noc(CN(CC)C(=O)c2ccccc2NCc2sccc2C)n1	?	-5%	?	i	/	/	/
CNC(=O)c1cnc2c(c1)N(C(=O)Cc1ccc(C(C)C)cc1)CCC2	?	-15%[70.6 µM]	?	i	/	/	/
COc1ccc(-n2nc(C)c([C@@H]3C=C[C@@H](NC(=O)Nc4cccc(C#N)c4)C3)c2C)cc1	?	?	89µM*	7.9µM*	13%[49.3 µM]	11%[49.3 µM]	?
COc1ccc2cc(C3CN(C(=O)CCc4n[nH]c(C)n4)CCO3)ccc2c1 (stereo unspecified)	?	?	-24%	2.5µM*	?	?	9.9µM*
O=C(O)c1ccc(-c2noc(-c3ccccc3C(F)(F)F)n2)cc1	/	/	/	/	14%	?	?
O=C([C@@H]1C[C@H](Oc2cccnc2)CN1C(=O)Cn1c(=O)oc2ccccc21)N1CCCC1	0%	7%	-4%	i	/	/	/
Cc1cc2c(c(-c3nc4ccccc4s3)c1)OC(CNC(=O)c1occc1C)C2 (stereo unspecified)	/	/	/	/	15%	12%	?
CC(=O)NC1(C)CN(Cc2ccc(-c3cccc(F)c3)s2)C1	?	-2%[70.6 µM]	?	?	/	/	/
CN(C)c1ccc(-c2noc([C@@H]3CCCN3Cc3cnc4ccccc4c3)n2)cn1	?	14µM*	?	14µM*	14%[49.3 µM]	11%[49.3 µM]	-2%[49.3 µM]
COCC(=O)NC[C@H]1Cn2c(-c3ccc(Cl)cc3)cnc2CO1	?	1%[70.6 µM]	-24%[172 µM]	i	/	/	/
Cc1csc(NC(=O)c2ccc3c(c2)OCC(=O)N(C)C3)n1	?	/	-16%[172 µM]	5µM*	24%[49.3 µM]	?	?
CCCN[C@H]1C[C@@H](Cc2cc(COc3ccccc3)on2)C1(C)C	?	-5%[70.6 µM]	?	i	/	/	/
O=C(c1cccs1)N1CCC(n2cc(-c3nc(-c4ccccc4)no3)nn2)CC1	?	?	35µM*	i	/	/	/
COc1cccc2cc(-c3nnc(-c4ccc(Cl)cc4)o3)c(=O)oc12	/	/	/	/	17%	?	?
Cn1cnnc1-c1nn(C)c2c1CN(C(=O)c1cc3ccccc3[nH]1)CC2	0%	1%	i	?	/	/	/
CNC(=O)c1cc(C2CC2)nc2c1c(C1CCN(C(=O)c3ccc(C)cc3)CC1)nn2C	?	/	i	/	/	/	/
O=C(Nc1cccnc1)c1cc(-c2ccc(Cl)cc2)on1	/	/	/	/	15%	14%	?
Cc1ccc(-n2nc(C)c([C@@H]3C=C[C@@H](NC(=O)NC(C)C)C3)c2C)cc1Cl	63µM*	16µM*	?	3.5µM*	30%[49.3 µM]	?	14µM*
COc1ccc(C(=O)Nc2ccccc2-c2nc3ccccc3s2)c(OC)c1	/	/	/	/	12%	7%	-6%
CCN1C(=O)C2CC3(CCN(S(=O)(=O)c4cccc5nsnc45)CC3)CN2C1=O (stereo unspecified)	-22%	/	-5%	/	/	/	/
COc1ccc(Cl)cc1C(=O)N1CCC[C@H]1c1nc(-c2ccc(C)cc2)no1	?	-12%	?	i	/	/	/
O=C(c1cc(F)ccc1F)N1CCC(n2cc(-c3nc(C4CC4)no3)nn2)C1 (stereo unspecified)	-30%	2%	-22%	i	/	/	/
COc1ccc2cc(-c3nc4ccc(C(=O)O)cc4[nH]3)c(=O)oc2c1	/	/	/	/	0.79µM*	0.02µM*	0.016µM*
CSc1ccc(-c2cccc(C(=O)NCC(=O)NC3CCCCCC3)c2)cc1	-26%	/	?	/	/	/	/
COc1ccccc1Nc1ccnc(N2CCC(C(=O)NC3CC3)CC2)n1	?	/	-20%	/	/	/	/
SMILES	NIH3T3 tox	hNpr1 antagonist	HEK cytotox	FLuc inh-1	FLuc SDR no ATP	FLuc SDR ATP	FLuc inh-2
COc1ccc(CNC(=O)C[C@@H]2C[C@@H](C(C)C)[C@H](CNC(=O)c3cccnc3)C=C2C)cc1	?	-13%	?	14µM*	11%	10%	7%
O=C1c2cnc(-c3cccc(CO)c3)nc2OCCN1c1ccccc1	40µM*	?	40µM*	3.2µM*	20µM*	?	11µM*
CC(C)C(=O)N1CCC(COc2ccc3c(cnn3CC[S+](C)(=O)[O-])c2)CC1	?	4%[70.6 µM]	?	?	/	/	/
Cc1ccccc1CCNC(=O)c1ccc2c(c1)nc1n2CCCCC1	/	/	/	/	2.8µM*	?	0.88µM*
COc1ccc(-c2cccc(C(=O)NCCc3ccccc3)c2)nn1	?	/	-20%	/	/	/	/
COc1cccc(C(=O)NC2CCN(c3nc4ncccc4o3)C2)c1 (stereo unspecified)	-16%[138 µM]	/	-8%[172 µM]	/	/	/	/
Cc1ccc(-c2nnc(C3CN(C(=O)c4sc(C)nc4C)CC34CCOCC4)o2)cc1 (stereo unspecified)	-23%	-8%	-20%	i	12%	9%	0%
Cc1ccccc1NC(=O)Cn1c(-c2cccc(Cl)c2)nc(C)c(CCO)c1=O	?	-3%	?	i	/	/	/
CCC(=O)NCCC1CCN(C(=O)Nc2ccccc2F)CC1	0%	-1%	0%	i	/	/	/
COc1ccc(-c2nc3cc(C)ccc3cc2CN2CC[C@@H](O)C2)cc1OC	?	-13%	?	i	/	/	/
Nc1ccc2nc(-c3ccc(O)cc3)sc2c1	/	/	/	/	3.9µM*	?	0.62µM*
COc1ccc(/C=C/c2ccc3c(c2)C(=O)N2CC[C@H](NC(=O)COCC(=O)O)[C@H]2C(=O)N3)cc1	?	-2%	?	7.9µM*	?	?	9.9µM*
Cc1cccc(C(=O)Nc2nc3c(s2)CCCC3)c1	/	/	/	/	?	?	2.5µM*
CN(CC#N)C(=O)c1cc(-c2cccc(F)c2)nc2c1cnn2C	?	/	-21%	/	/	/	/
CNC(=O)c1cnc2c(c1)N(Cc1ccccc1)CCC2	?	-2%[70.6 µM]	-7%[230 µM]	i	/	/	/
CCN(CC)C(=O)N1CCOC(c2ccc3cc(OC)ccc3c2)C1 (stereo unspecified)	?	11µM*	?	1.6µM*	30%	?	5.6µM*
